# Results filed as inconclusive are left out. Calls of active or inactive are those of the source. The call rests on the fitted dose curve; in most records, active means well fitted cell-killing curve with a large enough effect in the repeat runs; inconclusive means weak or mixed curves; inactive means no such curve, though single readings can be large or run the other way.
# Test: qHTS assay to identify small molecule agonists of the peroxisome proliferator-activated receptor delta (PPARd) signaling pathway - cell viability counter screen (AID 743211); further: nearly all actives have a fitted effect of over 55% in size
# Conditions: PPARd-bla HEK293H viability, CellTiter-Glo luminescence, 17 h; series mostly up to 62.6 µM; activity change, negative = cytotoxicity: at the top concentration
# Description: U.S. Tox21 Program National Center for Advancing Translational Sciences [NCATS] NIH Chemical Genomics Center [NCGC] U.S. Environmental Protection Agency [EPA] National Institutes of Environmental Health Sciences [NIEHS] National Toxicology Program [NTP] U.S. Food and Drug Administration [FDA] Tox21 Assay Overview: The peroxisome proliferator-activated receptors (PPARs) are lipid-activated transcription factors of the nuclear receptor superfamily with three distinct subtypes namely PPAR alpha, PPAR delta (PPARd) and PPAR gamma. All these subtypes heterodimerizes with Retinoid X receptor (RXR) and have different physiological functions. […] To identify the compounds that activate PPAR-delta signaling, GeneBLAzer PPAR delta UAS-bla HEK293H cell line (Invitrogen, Carlsbad, CA, USA) containing a beta-lactamase reporter gene under the control of an Upstream Activator Sequence (UAS) was used to screen the Tox21 compound library. The cytotoxicity of the Tox21 compound library against the PPARd-bla cell line was tested in parallel by measuring the cell viability using CellTiter-Glo assay (Promega, Madison, WI) in the same wells.
# Tox21 Assay Protocol Summary: PPARd-bla cells were dispensed at 3000 cells/6uL/well in 1536-well black wall/clear bottom plates using a Multidrop Combi (Thermo Fisher Scientific, Waltham, MA) dispenser. After the assay plates were incubated at 37 C and 5% CO2 for 5 h, 23 nL of compounds dissolved in DMSO, positive controls or DMSO only was transferred to the assay plate by a Pintool station (Kalypsys, San Diego, CA). The assay plates were incubated at 37C for 17 h. After 1 uL of LiveBLAzerTM B/G FRET substrate was added using a Bioraptr Flying Reagent Dispenser (FRD) workstation (Beckman Coulter, Indianapolis, IN, USA), the plates were incubated at room temperature for 2 h, and fluorescence intensity was measured by an Envision plate reader (PerkinElmer, Shelton, CT). For cell viability readout that measures cytotoxicity, 3 ul/well of CellTiter-Glo reagent was added into the assay plates using a Bioraptr FRD. After 30 min incubation at room temperature, the luminescence intensity in the plates was measured using a ViewLux plate reader (PerkinElmer).
# On the % scale 0 is the no-effect control and ±100 the full control effect; potency means the concentration at half of the fitted maximal effect.
SMILES,"activity change, negative = cytotoxicity",Potency
CN1C(CSCC(F)(F)F)Nc2cc(Cl)c(S(N)(=O)=O)cc2S1(=O)=O (stereo not given),0.0336% (inactive),
CC(CO)(CO)C(=O)O,-4.28% [at 81.1 µM] (inactive),
CC[C@@H](CO)NCCN[C@@H](CC)CO,-0.704% (inactive),
COC(=O)Nc1nc2ccc(C(=O)C3CC3)cc2[nH]1,-13.5% (inactive),
CC(C)Cc1ccc(CC(=O)O)cc1,-17.8% (inactive),
NC(=O)CCCCC(N)=O,0.827% [at 81.1 µM] (inactive),
NC(=O)c1ccccc1[N+](=O)[O-],-1.43% [at 81.1 µM] (inactive),
CN1CCCN(C(c2ccccc2)c2ccc(Cl)cc2)CC1 (stereo not given),,21.1 µM (active)
CCCCC[C@H](O)/C=C/[C@H]1[C@H](O)CC(=O)[C@@H]1C/C=C\CCCC(=O)O,1.64% (inactive),
CN(C)CC/C=C1\c2ccccc2Sc2ccc(Cl)cc21,,29.8 µM (active)
CNS(=O)(=O)c1cc(C(=O)N2CCC(CCN3C4CCC3CC(n3c(C)nc5ccccc53)C4)(c3cccc(F)c3)CC2)c(Cl)cc1F (stereo not given),,8.71 µM (active)
CCCCOCCOC(=O)c1cccnc1,-2.39% (inactive),
CC(=O)c1ccc[nH]1,8.71% (inactive),
O=C(CCS)OCC(COC(=O)CCS)(COC(=O)CCS)COC(=O)CCS,0.26% (inactive),
Nc1ccc(F)cc1,-3.42% [at 81.1 µM] (inactive),
CC[C@H]1OC(=O)[C@H](C)[C@@H](O[C@H]2C[C@@](C)(OC)[C@@H](O)[C@H](C)O2)[C@H](C)[C@@H](O[C@@H]2O[C@H](C)C[C@H](N(C)C)[C@H]2O)[C@](C)(O)C[C@@H](C)C(=O)[C@H](C)[C@@H](O)[C@]1(C)O,-12.8% (inactive),
CC(=O)OCCC1CCCCC1,6.21% (inactive),
COc1ccc(C)cc1,2.7% (inactive),
C[C@@H]1C[C@H]2[C@@H]3CCC4=CC(=O)C=C[C@]4(C)[C@@]3(F)[C@@H](O)C[C@]2(C)[C@@]1(O)C(=O)COP(=O)(O)O,6.06% (inactive),
C=CC(=O)O,3.41% (inactive),

SMILES,"activity change, negative = cytotoxicity",Potency
O=C1c2ccccc2C(=O)c2c(O)ccc(O)c21,-11.4% (inactive),
CC(=O)OC(C)C[N+](C)(C)C (stereo not given),5.49% (inactive),
c1ccc(CNc2ncnc3c2ncn3C2CCCCO2)cc1 (stereo not given),-3.62% (inactive),
O=C1OC[C@H](Cc2cccc(O)c2)[C@H]1Cc1cccc(O)c1,-8.02% [at 29.1 µM] (inactive),
Cc1ccc(NC(=O)N(C)C)cc1NC(=O)N(C)C,-13.4% (inactive),
CC(C)(C)CCCCCCOC(=O)c1ccccc1C(=O)OCCCCCCC(C)(C)C,6.84% (inactive),
O=C(O)c1cccc(C[C@@H]2COc3ccc(OCc4nc5cc(F)ccc5s4)cc3[C@@H]2O)c1,1.95% (inactive),
O=CNNC=O,-6.21% [at 81.1 µM] (inactive),
COC(=O)CC(C(C)=O)C(=O)OC (stereo not given),0.245% (inactive),
COc1cc(S(=O)(=O)Nc2ccccc2)c(OC)cc1N,-2.15% (inactive),
CC(CCc1ccc(O)cc1)NCCc1ccc(O)c(O)c1 (stereo not given),-1.26% (inactive),
COc1cc(NC(C)CCCN)c2ncccc2c1 (stereo not given),-15% (inactive),
C[C@H](CS)C(=O)N1CCC[C@H]1C(=O)O,4.13% (inactive),
CN=C(N)NC(=O)Nc1c(C)cccc1C,-2% (inactive),
CC1CCC(C(C)CS)CC1S (stereo not given),-0.571% (inactive),
O[C@@H](CNC[C@H](O)[C@H]1CCc2cc(F)ccc2O1)[C@@H]1CCc2cc(F)ccc2O1,,23.7 µM (active)
CC(C(=O)O)c1ccc(C(=O)c2cccs2)cc1 (stereo not given),-1.17% (inactive),
CCCOC(=O)c1c(Cl)c(Cl)c(Cl)c(Cl)c1C(=O)OCCC,8.11% (inactive),
CCCC(=O)OC(=O)CCC,3.65% [at 81.1 µM] (inactive),
O=C(NC(Cc1cc(=O)[nH]c2ccccc12)C(=O)O)c1ccc(Cl)cc1 (stereo not given),1.64% (inactive),

# Reference: PubChem BioAssay (Tox21)
